Data taken from the supplement of paper PMC8728848.
This excerpt belongs to a sample that is enriched for the strongest signals.

What was measured:
Experiment in all cases: glycan array binding signal (z-score within array); higher = stronger binding
Settings in all cases: glycan notation: IUPAC condensed, linker removed
GalNAc(b1-3)GlcNAc = target: GalNAc(b1-3)GlcNAc
Method in brief: (§1)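 Glycan array data came from 3228 arrays in the Consortium for Functional Glycomics database, and only arrays with an available protein sequence were kept. Glycan names were put into IUPAC-condensed notation, and columns mapping to the same glycan were averaged. The binding signal is a within-array Z-score, averaged across arrays of one protein sequence run at different concentrations or buffers and across linkers. A negative Z-score can be read as non-binding.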

[1] = target: Glc(a1-6)Glc(a1-6)Glc(a1-6)Glc
Method in brief: as §1

[2] = target: GlcNAc(a1-4)Gal(b1-3)GlcNAc
Method in brief: as §1

[3] = target: GlcNAc(b1-2)Man(a1-3)[GlcNAc(b1-2)Man(a1-6)]Man(b1-4)GlcNAc(b1-4)[Fuc(a1-6)]GlcNAc
Method in brief: as §1

[4] = target: GlcNAc(b1-3)Gal(b1-4)GlcNAc(b1-3)Gal(b1-4)GlcNAc(b1-3)Gal(b1-4)GlcNAc(b1-3)Gal(b1-4)GlcNAc(b1-2)Man(a1-3)[GlcNAc(b1-3)Gal(b1-4)GlcNAc(b1-3)Gal(b1-4)GlcNAc(b1-3)Gal(b1-4)GlcNAc(b1-3)Gal(b1-4)GlcNAc(b1-2)Man(a1-6)]Man(b1-4)GlcNAc(b1-4)[Fuc(a1-6)]GlcNAc
Method in brief: as §1

[5] = target: GlcNAc(b1-4)GlcNAc(b1-4)GlcNAc
Method in brief: as §1

[6] = target: GlcNAc(b1-4)GlcNAc(b1-4)GlcNAc(b1-4)GlcNAc(b1-4)GlcNAc
Method in brief: as §1

[7] = target: GlcNAc(b1-6)Gal(b1-4)GlcNAc
Method in brief: as §1

GlcNAc(b1-6)GalNAc = target: GlcNAc(b1-6)GalNAc
Method in brief: as §1

[8] = target: Neu5Ac(a2-3)Gal(b1-3)GalNAc
Method in brief: as §1

[9] = target: Neu5Ac(a2-3)Gal(b1-3)GalNAc(b1-4)[Neu5Ac(a2-3)]Gal(b1-4)Glc
Method in brief: as §1

[10] = target: Neu5Ac(a2-3)Gal(b1-4)GlcNAc(b1-2)Man
Method in brief: as §1

[11] = target: Neu5Ac(a2-3)Gal(b1-4)GlcNAc(b1-2)Man(a1-3)[Neu5Ac(a2-3)Gal(b1-4)GlcNAc(b1-2)Man(a1-6)]Man(b1-4)GlcNAc(b1-4)[Fuc(a1-6)]GlcNAc
Method in brief: as §1

[12] = target: Neu5Ac(a2-3)Gal(b1-4)GlcNAc(b1-2)[Neu5Ac(a2-3)Gal(b1-4)GlcNAc(b1-4)]Man(a1-3)[GlcNAc(b1-4)][Neu5Ac(a2-3)Gal(b1-4)GlcNAc(b1-2)[Neu5Ac(a2-3)Gal(b1-4)GlcNAc(b1-6)]Man(a1-6)]Man(b1-4)GlcNAc(b1-4)GlcNAc
Method in brief: as §1

[13] = target: Neu5Ac(a2-3)Gal(b1-4)GlcNAc(b1-3)Gal(b1-4)GlcNAc(b1-2)Man(a1-3)[Neu5Ac(a2-3)Gal(b1-4)GlcNAc(b1-3)Gal(b1-4)GlcNAc(b1-2)Man(a1-6)]Man(b1-4)GlcNAc(b1-4)GlcNAc
Method in brief: as §1

[14] = target: Neu5Ac(a2-3)Gal(b1-4)[Fuc(a1-3)]GlcNAc(b1-2)Man
Method in brief: as §1

[15] = target: Neu5Ac(a2-3)Gal6S(b1-4)GlcNAc
Method in brief: as §1

[16] = target: Neu5Ac(a2-6)Gal(b1-4)GlcNAc(b1-2)Man(a1-3)[GlcNAc(b1-2)Man(a1-6)]Man(b1-4)GlcNAc(b1-4)GlcNAc
Method in brief: as §1

[17] = target: Neu5Ac(a2-6)Gal(b1-4)GlcNAc(b1-3)Gal(b1-4)GlcNAc(b1-2)Man(a1-3)[Neu5Ac(a2-6)Gal(b1-4)GlcNAc(b1-3)Gal(b1-4)GlcNAc(b1-2)Man(a1-6)]GalNAc
Method in brief: as §1

[18] = target: Neu5Ac(a2-6)Gal(b1-4)GlcNAc(b1-3)Gal(b1-4)GlcNAc(b1-3)GalNAc
Method in brief: as §1

[19] = target: Neu5Ac(a2-6)Gal(b1-4)GlcNAc(b1-3)Gal(b1-4)GlcNAc(b1-6)[Gal(b1-3)]GalNAc
Method in brief: as §1

[20] = target: Neu5Ac(a2-6)Gal(b1-4)GlcNAc(b1-3)Gal(b1-4)[Fuc(a1-3)]GlcNAc(b1-3)Gal(b1-4)[Fuc(a1-3)]GlcNAc
Method in brief: as §1

[21] = target: Neu5Ac(a2-6)GlcNAc(b1-4)GlcNAc(b1-4)GlcNAc
Method in brief: as §1

[22] = target: Neu5Ac(a2-8)Neu5Ac(a2-3)Gal(b1-4)GlcNAc
Method in brief: as §1

[23] = target: Neu5Ac(a2-8)Neu5Ac(a2-3)[Gal(b1-3)GalNAc(b1-4)]Gal(b1-4)Glc
Method in brief: as §1

[24] = target: Neu5Ac(a2-8)Neu5Gc(a2-3)Gal(b1-4)GlcNAc
Method in brief: as §1

[25] = target: Neu5Ac9Ac(a2-3)Gal(b1-3)GlcNAc
Method in brief: as §1

[26] = target: Neu5Gc(a2-8)Neu5Gc(a2-3)Gal(b1-4)GlcNAc(b1-3)Gal(b1-4)GlcNAc
Method in brief: as §1

B1: PX9937D-bvu-500-26-500 (Bacteroides vulgatus) (protein)
chain: DPVSDITDLNYWKTPEQFDSFVFGLHSRFRSHSWNMFLLGEARSDVFGGIPFGGEATQGMERFPYNTLNAENPGISGFGDLYQNINQMNLFISRTLHTDVLTESARNYYLGQVYGLRAYYMYQLYRSWGDVVFTEEPSLGFEVGKLAKAATPAAEIFEQVKKDIESSLSYFGSDYTIKEKKSLWSKAATLMLKADVYLWSAHRDGGEGDARTAKNALVDIQNNISRSNLDLMDTYQGVFAYDNKGNKEIIFTIHNELFEYNLWNGNNDLFPQADYLGKFYNADGTLINTSVENNFGIMRLMVKLENFKKFLPGDTRRDVTLKDVYNKVENGKLELVGVYPHKYWGVMNGSTRVRCDDYPIYRYSDLLLMLAEAKVLLGEDPATEINRVRRRAFGDAYDASTVGFPNQEVDKRPADAVLQERLFEFMLEGKRWYDLRRFGDSYVLDYTPAEPARLLWPINQGALTNNPLLKQTVGY
How did the “glycan array binding signal (z-score)” value (GalNAc(b1-3)GlcNAc) turn out when B1 was run?
The value was -0.418.

And the “glycan array binding signal (z-score)” value [1]?
The value was -0.405.

And the “glycan array binding signal (z-score)” value [2]?
The value was -0.056.

And the “glycan array binding signal (z-score)” value [3]?
Its value is -0.178.

What about the “glycan array binding signal (z-score)” value [4] of the same binder?
The value was -0.298.

And the “glycan array binding signal (z-score)” value [5]?
Its value is -0.41.

What about the “glycan array binding signal (z-score)” value [6] of the same binder?
The value was -0.558.

What about the “glycan array binding signal (z-score)” value [7] of the same binder?
Its value is 0.08.

What about the “glycan array binding signal (z-score)” value (GlcNAc(b1-6)GalNAc) of the same binder?
The value was 0.455.

And the “glycan array binding signal (z-score)” value [8]?
The value was -0.219.

And the “glycan array binding signal (z-score)” value [9]?
The value was -0.308.

What about the “glycan array binding signal (z-score)” value [10] of the same binder?
Its value is -0.574.

And the “glycan array binding signal (z-score)” value [11]?
The value was -0.13.

And the “glycan array binding signal (z-score)” value [12]?
The value was -0.306.

What about the “glycan array binding signal (z-score)” value [13] of the same binder?
Its value is 0.163.

And the “glycan array binding signal (z-score)” value [14]?
Its value is 0.114.

What about the “glycan array binding signal (z-score)” value [15] of the same binder?
Its value is -0.307.

And the “glycan array binding signal (z-score)” value [16]?
The value was -0.121.

What about the “glycan array binding signal (z-score)” value [17] of the same binder?
Its value is 4.23.

What about the “glycan array binding signal (z-score)” value [18] of the same binder?
Its value is -0.414.

And the “glycan array binding signal (z-score)” value [19]?
The value was 0.256.

What about the “glycan array binding signal (z-score)” value [20] of the same binder?
Its value is 0.021.

What about the “glycan array binding signal (z-score)” value [21] of the same binder?
Its value is 0.037.

What about the “glycan array binding signal (z-score)” value [22] of the same binder?
The value was -0.636.

And the “glycan array binding signal (z-score)” value [23]?
The value was -0.284.

What about the “glycan array binding signal (z-score)” value [24] of the same binder?
Its value is 10.6.

And the “glycan array binding signal (z-score)” value [25]?
The value was -0.36.

And the “glycan array binding signal (z-score)” value [26]?
Its value is -0.056.
